From PubChem BioAssay AID1159580 (chemical genetic matrix, 2015)
“And” between values parts separate entries of the source, which are not always exact repeats. Equal values may be shown once. In all, about 5,500 compounds went through this assay and about 2,000 (36%) were called active. Roughly 18% stayed inconclusive and do not appear here. Rule as the data show it: active = normalized growth mostly below about 0.91 (no sharp cut-off); inconclusive = no clear call, values can overlap the other calls; inactive = mostly above about 0.92. This is one part of the list.

Experiment: chemical genetic growth profiling, strain panel (AID 1159580);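 also: tested at 20 µM; growth read once vehicle control cultures reached saturation at 30 °C; 1 = growth at the plate median or of vehicle wells; lower values mean less growth of the strain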
Details: S. cerevisiae deletion strains, growth OD

Measured: normalized growth

COC1=CC23CCCN2CCc2cc4c(cc2C3C1O)OCO4 (stereo not drawn)
inactive: locus YAL013W, strain DEP1, stronger effect = lower value 1.01 | locus YAL021C, strain ccr4, stronger effect = lower value 1.02 | locus YAL026C, strain drs2, stronger effect = lower value 1.03 | locus YAL030W, strain snc1, stronger effect = lower value 1.02 | locus YBL061C, strain skt5, stronger effect = lower value 1.03 | locus YBR009C, strain hhf1, stronger effect = lower value 1.04 | locus YBR021W, strain FUR4, stronger effect = lower value 1.01 | locus YBR023C, strain chs3, stronger effect = lower value 1.05 | locus YBR171W, strain sec66, stronger effect = lower value 1.06 | locus YBR229C, strain ROT2, stronger effect = lower value 1.01 | locus YBR231C, strain swc5, stronger effect = lower value 1.02 | locus YBR279W, strain paf1, stronger effect = lower value 1.03 | locus YCL011C, strain gbp2, stronger effect = lower value 1.02 | locus YCL016C, strain dcc1, stronger effect = lower value 1.03 | locus YCL029C, strain bik1, stronger effect = lower value 1.01 | locus YCL061C, strain MRC1, stronger effect = lower value 1.03 | locus YCL069W, strain vba3, stronger effect = lower value 1.02 | locus YCR088W, strain abp1, stronger effect = lower value 1.03 | locus YDL005C, strain med2, stronger effect = lower value 1.02 | locus YDL035C, strain GPR1, stronger effect = lower value 0.995 | locus YDL040C, strain nat1, stronger effect = lower value 1.02 | locus YDL074C, strain BRE1, stronger effect = lower value 1.04 | locus YDL101C, strain DUN1, stronger effect = lower value 1 | locus YDL185W, strain tfp1, stronger effect = lower value 1.01 | locus YDL192W, strain arf1, stronger effect = lower value 1 | locus YDR001C, strain nth1, stronger effect = lower value 1.02 | locus YDR069C, strain doa4, stronger effect = lower value 1.04 | locus YDR101C, strain arx1, stronger effect = lower value 1.01 | locus YDR137W, strain rgp1, stronger effect = lower value 1.05 | locus YDR150W, strain NUM1, stronger effect = lower value 1.01 | locus YDR159W, strain sac3, stronger effect = lower value 1.04 | locus YDR162C, strain NBP2, stronger effect = lower value 1.01 | locus YDR195W, strain ref2 1.01 | locus YDR297W, strain sur2, stronger effect = lower value 1.02 | locus YDR318W, strain mcm21, stronger effect = lower value 0.987 | locus YDR334W, strain swr1, stronger effect = lower value 1.03 | locus YDR335W, strain msn5, stronger effect = lower value 1.03 | locus YDR388W, stronger effect = lower value 1.01 | locus YDR392W, strain spt3, stronger effect = lower value 0.971 | locus YDR502C, strain sam2, stronger effect = lower value 0.995 | locus YEL003W, strain gim4, stronger effect = lower value 1.02 | locus YEL037C, strain rad23, stronger effect = lower value 1.02 | locus YEL061C, strain CIN8 (second series), stronger effect = lower value 1.02 | locus YEL061C, strain CIN8, stronger effect = lower value 1.01 | locus YER015W, strain faa2, stronger effect = lower value 1.02 | locus YER016W, strain bim1, stronger effect = lower value 1.02 | locus YER110C, stronger effect = lower value 1.01 | locus YER111C, strain swi4, stronger effect = lower value 1.03 | locus YER155C, strain BEM2 (second series), stronger effect = lower value 1.04 | locus YER155C, strain BEM2, stronger effect = lower value 1 | locus YER167W, strain BCK2, stronger effect = lower value 1 | locus YFR010W, strain ubp6, stronger effect = lower value 1.03 | locus YGL078C, strain dbp3, stronger effect = lower value 0.997 | locus YGL086W, strain mad1, stronger effect = lower value 1.03 | locus YGL167C, strain pmr1, stronger effect = lower value 1.03 | locus YGL173C, strain kem1, stronger effect = lower value 1.04 | locus YGL227W, strain vid30, stronger effect = lower value 1.02 | locus YGL240W, strain doc1, stronger effect = lower value 1.04 | locus YGL248W, strain PDE1, stronger effect = lower value 0.988 | locus YGL253W, strain hxk2, stronger effect = lower value 1.03 | locus YGR078C, strain PAC10, stronger effect = lower value 1 | locus YGR135W, strain pre9, stronger effect = lower value 0.986 | locus YGR229C, strain SMI1, stronger effect = lower value 1 | locus YGR252W, strain gcn5, stronger effect = lower value 0.952 | locus YHR013C, strain ard1, stronger effect = lower value 1.04 | locus YHR027C, strain rpn1, stronger effect = lower value 1.06 | locus YHR030C, strain SLT2, stronger effect = lower value 1.01 and 0.963 | locus YHR079C, strain IRE1 (second series), stronger effect = lower value 1.01 | locus YHR079C, strain IRE1, stronger effect = lower value 0.967 | locus YHR094C, strain hxt1, stronger effect = lower value 1.01 | locus YHR129C, strain ARP1, stronger effect = lower value 1.01 | locus YHR142W, strain chs7, stronger effect = lower value 1.05 | locus YHR200W, strain rpn10, stronger effect = lower value 1.01 | locus YIL066C, strain RNR3, stronger effect = lower value 1.01 | locus YIL073C, strain SPO22, stronger effect = lower value 1.04 | locus YIL125W, strain kgd1, stronger effect = lower value 1.01 | locus YIR030C, strain dcg1, stronger effect = lower value 1.01 | locus YJL092W, strain hpr5, stronger effect = lower value 1.02 | locus YJL095W, strain BCK1 (second series), stronger effect = lower value 1.02 | locus YJL095W, strain BCK1, stronger effect = lower value 0.983 and 0.975 | locus YJL115W, strain asf1, stronger effect = lower value 1.01 | locus YJL129C, strain trk1, stronger effect = lower value 1.03 | locus YJL134W, strain LCB3, stronger effect = lower value 1.01 | locus YJL154C, strain vps35, stronger effect = lower value 1.02 | locus YJL164C, strain tpk1, stronger effect = lower value 1.03 | locus YJL166W, strain qcr8, stronger effect = lower value 1.03 | locus YJL168C, strain set2, stronger effect = lower value 1 | locus YJL187C, strain SWE1 (second series), stronger effect = lower value 1
